# This is a sample that favours compounds with a hit; in the whole collection about 2.6% have one here.
# CRFR2-BP antag: antagonists of CRF-BP/CRF-R2 complex, primary screen, cell-based, HEK293, calcium dye fluorescence, uHTS; CRF-induced calcium fluorescence; inhibition, % at 11.8 µM; 0.59% of 350,000 active;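 active = inhibition of the ligand-induced calcium signal above about 50% at the single tested concentration, limit read from the data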
# PHOSPHO1 block: PubChem AID 1565; Phosphoethanolamine/phosphocholine phosphatase (Homo sapiens), Q8TCT1; recombinant PHOSPHO1, absorbance phosphatase assay; inhibition, % at 13.3 µM; 1.1% of 290,000 active; in the data active = inhibition above about 60%
# MLLE-PAM2 inh: inhibitors of PABP1 MLLE–PAM2 peptide binding, primary screen, biochemical, fluorescence polarization, FITC-PAM2, GST-MLLE | AID 588489, 2011 | inhibition, % at 20 µM | Polyadenylate-binding protein 1 (Homo sapiens), P11940 | 0.36% of 360,000 active; in the data active = inhibition above about 35%, passing the limit was not always enough
# Target sequence (P11940 whole entry, looked up): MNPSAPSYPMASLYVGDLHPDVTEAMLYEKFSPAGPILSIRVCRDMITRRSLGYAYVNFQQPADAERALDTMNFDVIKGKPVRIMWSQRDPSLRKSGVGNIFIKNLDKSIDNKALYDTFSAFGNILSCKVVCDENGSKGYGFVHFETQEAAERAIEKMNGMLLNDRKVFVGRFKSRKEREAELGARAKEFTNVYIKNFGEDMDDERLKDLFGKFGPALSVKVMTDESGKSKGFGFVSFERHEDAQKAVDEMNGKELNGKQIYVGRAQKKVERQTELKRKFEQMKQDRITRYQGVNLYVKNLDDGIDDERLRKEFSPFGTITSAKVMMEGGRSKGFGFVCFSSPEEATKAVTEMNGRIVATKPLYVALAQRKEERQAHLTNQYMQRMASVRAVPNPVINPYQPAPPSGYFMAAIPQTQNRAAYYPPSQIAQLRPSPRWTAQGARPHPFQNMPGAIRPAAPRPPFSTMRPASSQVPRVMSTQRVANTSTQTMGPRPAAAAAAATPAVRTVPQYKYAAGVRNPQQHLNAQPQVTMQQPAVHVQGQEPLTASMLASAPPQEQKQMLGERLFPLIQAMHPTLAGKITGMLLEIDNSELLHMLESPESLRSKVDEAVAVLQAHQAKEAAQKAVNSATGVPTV
# eIF4H inh: human eIF4H binding inhibitors, primary screen, translation initiation inhibitor project, biochemical, uHTS, fluorescence polarization; Eukaryotic translation initiation factor 4H (Homo sapiens), Q15056; eIF4H fluorescence polarization binding assay; inhibition, % at 35 µM; 0.94% of 290,000 active; AID 2012, 2009;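 note: calls also rest on retests at 20 µM and on dose response follow-up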
# PABP polyA inh: PABP poly(A) RNA binding inhibitors, primary screen, biochemical, fluorescence polarization, uHTS. Polyadenylate-binding protein 1 (Homo sapiens), P11940. inhibition, % at 35 µM. 1% of 290,000 active. AID 2014, 2009;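 note: calls also rest on retests at 20 µM and on dose response follow-up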
# Numbers stand for hits; – = inactive; ? = inconclusive; · = no result shown; + = active, no number. Unless noted, the rule behind the calls is not given here.
SMILES,CRFR2-BP antag,PHOSPHO1 block,MLLE-PAM2 inh,eIF4H inh,PABP polyA inh
O=C(COC(=O)Cc1c[nH]c2ccccc12)Nc1cccc(Br)c1,–,·,–,·,·
COc1cccc(NC(=O)CN(C)C(=O)c2ccc(Cl)c(S(=O)(=O)N3CCCCCC3)c2)c1,–,·,–,·,·
Cc1nc(NC(=S)NC(=O)c2ccccc2)sc1C(=O)N(C)C,–,–,42,–,–
COc1ccc(OCCSc2nnc3sc4ccccc4n23)cc1,–,77,–,–,–
C#CCOCCOCCOCCNc1nc(N2CCN(C(=O)[C@H]([C@@H](C)CC)n3cc([C@@H](N)CO)nn3)CC2)nc(N2CCN(C(=O)[C@H]([C@@H](C)CC)n3cc([C@@H](N)CC(C)C)nn3)CC2)n1,–,–,41,?,?
CC(NC(=O)c1ccc(-c2ccccc2)cc1)C(c1ccccc1)N1CCOCC1 (centres undefined),–,·,–,·,·
CN1CCc2c(sc3c2C(=O)NC(c2cccs2)N3)C1 (centres undefined),–,–,–,?,–
CC1CCc2c(sc(NC(=O)c3ccc(Cn4cc([N+](=O)[O-])cn4)o3)c2C#N)C1 (centres undefined),–,–,–,76,22
COC(=O)Nc1ccc2c(c1)N(C(=O)CCN1CCN3CCCC3C1)c1ccccc1CC2 (centres undefined),–,–,–,–,–
CSc1nc(C)c(C(=O)C[n+]2ccccc2C)cc1C#N,72,–,–,–,–
O=C(/C=C/c1ccccc1)NC(=S)Nc1ccccc1O,–,–,–,–,–
CCc1ccccc1S(=O)(=O)Cc1ccc(C(=O)NC2CCCC2)o1,–,–,–,–,–
CN(C)CCOC(=O)c1ccc2[nH]c3c(c2c1)CSCC3,–,–,–,–,–
Cc1c(NC2=C(Cl)C(=O)N(c3ccccc3)C2=O)c(=O)n(-c2ccccc2)n1C,–,–,–,–,–
COc1ccc(Sc2ccccc2CN(C)C)cc1OC,–,–,–,–,–
CC(Nc1cc(N2CCN(S(=O)(=O)N(C)C)CC2)ccc1[N+](=O)[O-])c1ccccc1 (centres undefined),–,–,–,76.6,+
CCOc1ccc(C(CN2CCOCC2)C(C)=O)cc1OC (centres undefined),·,·,–,·,·
COc1ccc(-c2csc(NC(=O)CN3C(=O)C4CCCCC4C3=O)n2)cc1OC (centres undefined),–,–,–,–,–
COc1cc(C(=O)NNC(=S)NC(=O)/C=C/c2ccccc2)cc(OC)c1OC,–,87,–,–,–
CCN(C(=O)COC(=O)c1cc2ccccc2cc1OC)c1c(N)n(Cc2ccccc2)c(=O)[nH]c1=O,–,·,–,·,·
CC(=O)N1N=C(C)CC1c1ccc(OCc2ccccc2)cc1 (centres undefined),52,–,–,–,–
COc1ccc(NC(=S)N=Nc2c(O)[nH]c3ccccc23)cc1,–,–,41,–,–
Cc1cccc(CSc2ccc3nnc(-c4cccs4)n3n2)c1,63,–,–,–,–
CC(C)(C)Cc1nnc(NS(=O)(=O)c2ccc(F)cc2)s1,–,77.6,–,–,–
COC(=O)C1=C(C)NC(C)=C(C(=O)OC)C1C(=O)OCC(=O)NC1CCCCC1C (centres undefined),–,·,–,·,·
SMILES,CRFR2-BP antag,PHOSPHO1 block,MLLE-PAM2 inh,eIF4H inh,PABP polyA inh
C=CCSc1nnc2c(n1)OC(c1c(C)[nH]n(-c3ccccc3)c1=O)Nc1ccccc1-2 (centres undefined),–,–,–,?,85
CCn1c(C(c2ccccc2)c2ccccc2)n[nH]c1=S,–,99.8,–,–,–
CCOc1ccc(-c2ccc(SCC(=O)NCC3CCCO3)nn2)cc1 (centres undefined),–,–,–,–,–
CCCN(CCC)S(=O)(=O)c1ccc(C(=O)OCCN2C(=O)c3cccc4c(N5CCOCC5)ccc(c34)C2=O)cc1,–,–,–,129,118
O=C(c1cccc(NS(=O)(=O)c2ccc(Br)cc2)c1)N1CCCCC1,–,·,–,·,·
CC(C)CNc1ncnc2c1ncn2[C@H]1CN(Cc2ccc(C(=O)O)cc2)C[C@@H](CO)O1,·,·,–,·,·
Cc1cccc(-n2[nH]c(C)c(C=Nc3ccc4[nH]c(=O)[nH]c4c3)c2=O)c1,–,–,–,61,85
CC(=O)N1N=C(C)CC1c1ccc(O)cc1 (centres undefined),–,–,–,–,–
CN(C)C(=O)CSc1cccc2cccnc12,–,71,–,–,–
COc1ccc(S(=O)(=O)N2CCCC2CNC(=O)C(=O)Nc2cccc(F)c2)cc1 (centres undefined),–,·,–,·,·
CCOC(=O)c1sc(NC(=O)c2cc(-c3ccccc3C)nc3ccccc23)c(C#N)c1C,–,65,–,–,–
Cc1cccc(NCc2n[nH]c(=S)n2-c2ccccc2)c1,–,94,–,–,–
CCCS(=O)(=O)NC(=O)C1(C)CCN(C(=O)/C=C/c2ccccc2)C1 (centres undefined),·,·,–,·,·
O=C1CSC(c2ccccc2F)N1CCN1CCCCC1 (centres undefined),–,–,–,–,–
COC(=O)Nc1ccc2c(c1)N(C(=O)CCN1CCN3CCCC3C1)c1ccccc1S2 (centres undefined),–,66,–,–,–
Cc1cccc(C)c1OCC(=O)Nc1oc(-c2ccccc2)c(-c2ccccc2)c1C#N,107,·,–,·,·
COc1ccccc1NC(=O)Cc1nnc(SCC(=O)c2ccccc2)n1C,–,–,–,–,–
CCCn1c(SCC(=O)c2ccc(CC)cc2)n[nH]c1=O,–,82,–,–,–
CCOc1ccc(NC(=O)CCS(=O)(=O)c2ccc(Br)cc2)cc1,–,–,–,76.1,–
CN(CC(=O)NCc1ccc(F)cc1)S(=O)(=O)c1ccc(Br)s1,72,–,–,–,–
O=C1/C(=C\c2ccccn2)SC(=S)N1Nc1ncc(C(F)(F)F)cc1Cl,–,–,–,–,–
CN(C)c1nc2n(c(=O)n1)CCS2,–,–,–,–,–
COc1ccc(-c2csc(NC(=O)CN3C(=O)C4CC=CCC4C3=O)n2)cc1OC (centres undefined),57,–,–,–,–
Cc1ccc(-n2c(Cc3cccn3C)nnc2SCC(=O)N2CCN(c3ccccc3)CC2)cc1,–,76.7,–,–,–
COc1ccc(/C=C/C(=O)OCC(=O)N2c3ccccc3CC2C)c(OC)c1 (centres undefined),–,·,–,·,·
SMILES,CRFR2-BP antag,PHOSPHO1 block,MLLE-PAM2 inh,eIF4H inh,PABP polyA inh
CCOc1ccccc1NC(=O)CCS(=O)(=O)c1ccc(Br)cc1,–,–,–,84.5,46.5
C=CCN(c1ccccc1)S(=O)(=O)c1cccc(C(=O)OCC(=O)NC2CC2)c1,–,–,–,–,–
Cc1ccc(S(=O)(=O)/N=C2/C=C(C3C(=O)CC(C)(C)CC3=O)C(=O)c3ccccc32)cc1,–,–,44.3,–,–
C[N+]1(CCCCCCC(=O)/C=N/O)CCCCCC1,–,82,–,–,–
CC(=O)c1cccc(-c2ccnc3c2CC(C(=O)Nc2ccccc2)O3)c1 (centres undefined),·,·,–,·,·
O=C(NNC1=C(C(=O)C(F)(F)F)CCC1)c1cccc(Cl)c1,55.4,–,–,–,–
COc1ccc(C(=O)Nc2cc(OC)c(NC(=O)Nc3ccccc3)cc2OC)cc1,–,·,–,·,·
COc1ccc(C(C)(O)c2nc(-c3cccc(O)c3)cs2)cc1 (centres undefined),·,·,–,·,·

# Compound activity: PubChem, Sanford-Burnham Center for Chemical Genomics
